Compounds with a hit are over-represented: about 3.4% of the library has one in this group of screens.
proKLK7 act: activates the human kallikrein-7 zymogen; P49862; purified proKLK7, EDANS-DABCYL substrate fluorescence; 100% is mature enzyme control, 0% vehicle; activation, % at 7 µM; 0.9% of 370,000 active;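 active means activation above the mean of all tested compounds plus 3 SD, computed per campaign excluding outliers beyond control limits, cut at about 13% in these data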
Target sequence (P49862 whole entry, looked up): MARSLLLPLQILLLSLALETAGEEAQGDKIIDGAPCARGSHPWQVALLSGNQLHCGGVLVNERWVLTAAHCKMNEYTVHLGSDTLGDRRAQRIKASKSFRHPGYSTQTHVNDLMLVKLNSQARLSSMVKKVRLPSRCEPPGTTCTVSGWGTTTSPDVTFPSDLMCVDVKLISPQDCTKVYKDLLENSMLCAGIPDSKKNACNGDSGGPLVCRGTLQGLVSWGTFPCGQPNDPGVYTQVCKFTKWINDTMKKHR
ADAM10 inh: ADAM10 inhibition, QFRET primary screen; AID 720582; 0.62% of 370,000 active; recombinant ADAM10, EDANS/DABCYL FRET peptide cleavage, 3 h; inhibition, % at 7 µM;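 active means inhibition above a per-campaign cutoff equal to the mean of compounds falling between control-based bounds plus 3 SD, cut at about 20% in these data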;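 further: 0% = DMSO wells while the 100% control is not disclosed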
PLCg1 inh: PLC-gamma1 (human) inhibition, primary screen; P19174; purified PLC-gamma1, fluorogenic substrate, fluorescence; inhibition, % at 12.2 µM; 0.84% of 370,000 active; AID 720700; in the data active means inhibition above about 9.5%
ADAM17 inh: ADAM17 inhibition, QFRET primary screen. P78536. recombinant ADAM17, EDANS/DABCYL FRET peptide cleavage. inhibition, % at 6.95 µM. 0.83% of 370,000 active;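 active means inhibition above the mean of compounds lying between control limits plus 3 SD, set per campaign, cut at about 8.5% in these data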;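 further: 0% = DMSO-only wells as the low control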
PLCb3 inh: PLC-beta3 (human) inhibition, primary screen. Purified PLC-beta3, fluorogenic substrate, fluorescence. AID 720704. 0.18% of 370,000 active. Q01970. inhibition, % at 12.2 µM; in the data active means inhibition above about 11%;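 further: 0% = median of compound wells on plate and 100% = full blocker control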
HGIII-sPLA2 inh: Inhibits HGIII-sPLA2 liposome hydrolysis, primary screen. Q9NZ20. QFRET BODIPY PC-A2 liposome hydrolysis, fluorescence. inhibition, % at 12.2 µM. 0.56% of 370,000 active. AID 743126;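 active means inhibition above mean plus 3 SD of compounds lying within the high and low control bounds, cut at about 19% in these data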;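 further: 0% = median of test compound wells and 100% = no enzyme DMSO wells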
ADAM10 ctr: ADAM10 inhibition, counter-screen for ADAM17 exosite hits; shares compounds with ADAM17 inh; recombinant ADAM10, EDANS/DABCYL FRET peptide cleavage, 3 h; inhibition, % at 6.95 µM; 47% of 2,900 active; AID 743256;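 active means mean inhibition over the triplicate runs exceeds the activity threshold set in the earlier primary screen, cut at about 20% in these data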;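 further: 0% = DMSO wells and 100% = marimastat wells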
ADAM17 confirm: confirmation of inhibitors of human ADAM17. recombinant ADAM17, EDANS/DABCYL QFRET peptide cleavage. AID 743257. shares compounds with ADAM17 inh. 65% of 2,900 active. inhibition, % at 6.95 µM;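 active means mean inhibition across replicates above the hit cutoff set in the primary screen, cut at about 8.5% in these data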;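 further: 0% = DMSO wells and 100% = marimastat wells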
* = called active by the depositor; i = inactive; . = not tested or not shown.

SMILES | proKLK7 act | ADAM10 inh | PLCg1 inh | ADAM17 inh | PLCb3 inh | HGIII-sPLA2 inh | ADAM10 ctr | ADAM17 confirm
Cc1ccc(CNC(=O)CN(c2cccc([N+](=O)[O-])c2)S(=O)(=O)c2ccccc2)cc1 | 1 | 2 | 3 | 4 | -1 | -16 | . | .
COc1ccc(COC(=O)C2CCN(S(=O)(=O)c3ccc(OC)c(OC)c3)CC2)cc1 | 0 | 9 | 7 | 9.7* | 0 | -14 | 30* | 17*
CCCC/C=C1/[C@H](c2ccc(Cl)cc2)N(Cc2ccc3c(c2)OCO3)C2=N[C@H](c3ccccc3)CC(=O)N21 | -1 | -1 | -4 | 1 | -3 | -2 | . | .
CC(=O)c1cccc(NC(=O)COC(=O)CCC(=O)c2ccc(F)cc2)c1 | 1 | -3 | 6 | 8.9* | 5 | -4 | 0 | 4
Cn1c(=O)c(Nc2ccc(O)cc2)c2c3c(cccc31)C(=O)c1ccccc1-2 | 0 | 17 | -67 | 9.2* | -89 | -71 | 19 | 15*
NC(=O)CC[C@@H]1NC(=O)[C@H](CO)NC(=O)c2cc([N+](=O)[O-])cc(I)c2OCC[C@@H](C(N)=O)NC1=O | 1 | 17 | 14* | 10* | 10 | 9 | 12 | 5
CCS(=O)(=O)N1CCN(Cc2ccccc2OC)CC1 | 0 | 5 | 6 | 10* | 6 | -5 | -6 | -3
Cc1ccc(C(C(=O)NC2CCCC2)N(Cc2cccs2)C(=O)CNC(=O)c2cccs2)o1 (configuration not stated) | 0 | 13 | 4 | 9.2* | 6 | 3 | -5 | 2
CCc1ccc(C(C)NC(=O)/C(C#N)=C\c2cn[nH]c2-c2ccccc2)cc1 (configuration not stated) | 0 | 17 | -3 | 11* | 2 | -24 | 35* | 17*
CC1CN(c2nc3ccccc3nc2SCC(=O)N2CCN(S(=O)(=O)c3ccccc3)CC2)CC(C)O1 (configuration not stated) | -3 | 0 | -22 | 3 | -24 | -4 | . | .
COc1c2ccccc2nc2ccccc12 | 7 | i | -210 | -482 | -256 | 5 | . | .
C=CCOC(=O)C1=C[C@@H](c2coc3ccccc3c2=O)C[C@@H](OCc2ccc(CO)cc2)O1 | 3 | 7 | 1 | 15* | -2 | -9 | 26* | 10*
Cc1cc(NC(=O)CSc2nc3cc(Cl)ccc3s2)no1 | -1 | 3 | 1 | 0 | 2 | -8 | . | .
CC(Cl)C(=O)N1CCC(C(=O)NCC2COc3ccccc3O2)CC1 (configuration not stated) | 0 | -8 | -3 | 2 | -1 | 4 | . | .
CCOC(=O)c1csc(NC(=O)C2CCCN(S(=O)(=O)c3cc(OC)ccc3OC)C2)n1 (configuration not stated) | 0 | 0 | 1 | 1 | 0 | -15 | . | .
CCOC(=O)c1cccc(NC(=O)CN(C)S(=O)(=O)c2ccc(C)c(C)c2)c1 | 0 | -3 | 1 | 3 | 1 | -11 | . | .
COc1cccc(-c2nn(-c3ccc(C)cc3)cc2C(=O)N(C)CC(=O)Nc2cccc(F)c2)c1 | 0 | 20 | 0 | 8 | -6 | -28 | . | .
CC(=O)NC1CCCCN(Cc2ccc(Cl)cc2)C1=O (configuration not stated) | 0 | -3 | 4 | 1 | 10 | 9 | . | .
C[C@H]1CN(c2ccc(Br)cc2)C(=O)[C@@H]1CC(=O)Nc1ccccc1 | 0 | 9 | 2 | 11* | 4 | -20 | 7 | 6
O=S(=O)(c1cccc(Cl)c1)N1CCN(S(=O)(=O)c2ccc3c(c2)OCCO3)CC1 | 0 | 12 | 6 | 10* | 7 | 7 | 6 | 6
c1ccc(-c2c[nH]c3ccc(OCCN4CCOCC4)c(-c4ccccc4)c23)cc1 | 0 | -13 | -5 | -4 | -3 | -30 | . | .

Compound activity: PubChem BioAssay, The Scripps Research Institute Molecular Screening Center
